Screens from PubChem BioAssay.
Only some compounds are listed: those with a hit (about 4.5% of all), similar ones and a draw of the others.
GBA activity: Glucocerebrosidase | purified enzyme, resorufin glucoside fluorescence (screen aimed at inhibitors), 20 min | Potency, µM | hit rate 1.1% among 48,000; in the data active = potency below about 15 µM; inconclusive = mostly about 16 µM to 33 µM;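 note: the screen sought inhibitors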
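Normal human glucocerebrosidase (0.2 nM final) was assayed with resorufin β-D-glucopyranoside (30 uM final) in 50mM citric acid/KH2PO4, 10mM sodium taurocholate, 0.01% tween-20, pH 5.9. Compounds were titrated; fluorescence (Ex 548, Em 600) read after 20 min at RT.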
Caspase-1 inhib: qHTS Assay for Allosteric/Competitive Inhibitors of Caspase-1; AID 900, 2007; hit rate 0.03% among 75,000; Caspase-1 enzyme, Ac-WEHD-AFC fluorogenic rate; P29466; Potency, µM (series often up to 57.5 µM), without a hit: at the highest dose activity change, negative = inhibition, usual class: inhibitors;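 note: plate controls were vehicle for no effect and no substrate for full effect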
HEK293 cAMP ctrl: qHTS Assay for Agonists of the Thyroid Stimulating Hormone Receptor: Activators of Intracellular cAMP Concentrations in Parental HEK 293. parental HEK293 CNG cAMP sensor, membrane potential fluorescence. Potency, µM (top dose mostly 57.1 µM), for inactives: top-dose activation, most hits filed as activators. hit rate 2.5% among 73,000. AID 938, 2007; note: % of control where 0% means no effect; nearly all actives have a fitted effect of over 55% in size
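Parental HEK 293 cells stably expressing a cAMP-gated CNG channel were loaded with membrane potential dye containing 100 uM RO 20-1724 for 60 min. Compound added for 30 min; depolarization read as fluorescence intensity at 590 nm.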
TSHR agonist: qHTS Assay for Agonists of the Thyroid Stimulating Hormone Receptor. HEK293-CNG-TSHR cells (CNG channel as cAMP sensor), membrane potential dye, cAMP. hit rate 0.48% among 73,000. Potency, µM (doses to about 57.1 µM), for the others: top-dose activation, usual class: activators; active = well fitted activation curve with a large enough effect in the main read-out, with a control signal flat, not every such curve was filed as active; inconclusive = small, poorly fitted or top-dose-only effect, or a change in a side signal; inactive = no such curve, though single readings can be large or run the other way; % of control where 0% means no effect;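 note: the control signal comes from parental cells without the receptor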
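HEK 293 cells stably expressing TSHR and a modified CNG channel, with CNG-only parental cells as counterscreen, were preloaded 60 min at room temperature with membrane potential dye containing 100 uM RO 20-1724. Compound exposure was 30 min, and depolarization was read as fluorescence at 590 nm.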
ERK AVP block: qHTS Assay for Inhibitors of the ERK Signaling Pathway using a Homogeneous Screening Assay. AID 995, 2007. Potency, µM (doses to about 57.5 µM), without a hit: at the top dose activity, negative = inhibition, hits mostly inhibitors. HEK293-V1b, vasopressin-stimulated pERK AlphaScreen. hit rate 0.99% among 72,000; note: % is set by controls: 0 for no effect and ±100 for the full control effect; nearly all actives have a fitted effect of over 55% in size
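Phosphorylated ERK1/2 detected via AlphaScreen bead proximity in lysates of V1b-expressing HEK293 cells given 25 nM vasopressin for 5 min after 30 min compound exposure (37 °C). AC50 from Hill equation; basal DMSO 0%, vasopressin 100%.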
Caspase-7 inhib: qHTS Assay for Allosteric/Competitive Inhibitors of Caspase-7 | Potency, µM (doses to about 57.5 µM), for inactives: at the top dose activity change, negative = inhibition, most hits filed as inhibitors | P55210 | recombinant caspase-7, Ac-DEVD-AFC fluorescence rate | hit rate 0.02% among 75,000; active = well fitted inhibition curve with a large enough effect in the main read-out, with a control signal flat, not every such curve was filed as active; inconclusive = small, poorly fitted or top-dose-only effect, or a change in a side signal; note: % of control where 0% means no effect
* = called active by the depositor; ? = inconclusive; · = not tested or not shown; ! = not active in a repeat; [ ] = remark or other dose. Unless noted, calls come from the whole dose curve; as a rule, active = well fitted curve in the direction sought with a large enough effect; inconclusive = small, poorly fitted or top-dose-only effect, or another doubt; inactive = no such curve, though single readings can be large; an effect the other way counts as inactive or inconclusive. Potency is the fitted concentration of half-maximal effect.

SMILES	GBA activity	Caspase-1 inhib	HEK293 cAMP ctrl	TSHR agonist	ERK AVP block	Caspase-7 inhib
C=C(CC1(C(C)NP(=O)(c2ccccc2)c2ccccc2)CC1)c1ccccc1 (centres undefined)	·	-5%	16µM*	?	20%	-8%
C[C@@H]1CC[C@@]2(OC1)O[C@H]1[C@@H](O)[C@H]3[C@@H]4CC[C@H]5C[C@@H](O[C@@H]6O[C@H](CO)[C@H](O[C@@H]7O[C@H](CO)[C@@H](O)[C@H](O[C@@H]8OC[C@@H](O)[C@H](O)[C@H]8O)[C@H]7O[C@@H]7O[C@H](CO)[C@@H](O)[C@H](O[C@@H]8O[C@H](CO)[C@@H](O)[C@H](O)[C@H]8O)[C@H]7O)[C@H](O)[C@H]6O)[C@H](O)C[C@]5(C)[C@H]4CC[C@]3(C)[C@H]1[C@@H]2C	·	-1%	?	?	32µM*	0%
N#Cc1ccccc1Cn1cc(C(=O)c2ccco2)c2ccccc21	>77	-5%	16µM*	?	-16%	-4%
C[N+]1(C)CCO[C@@](O)(c2ccc(-c3ccc([C@]4(O)C[N+](C)(C)CCO4)cc3)cc2)C1	·	-1%	2%	1%	-6%	4%
CC(C)CC(N(C)C)C1(c2ccc(Cl)cc2)CCC1 (centres undefined)	·	-3%	25µM*	?	?	0%
CCC(C)NC(=O)c1c(N)n(Cc2ccc3c(c2)OCO3)c2nc3ccccc3nc12 (centres undefined)	15*	·	13%	1%	29%	?
O=C(NC[C@H]1CCCCN1)c1cc(OCC(F)(F)F)ccc1OCC(F)(F)F	·	-1%	4µM*!	?	14%	0%
CC(C)[C@@]1(NC(=O)[C@@H]2C[C@H]3c4cccc5[nH]cc(c45)C[C@@H]3N(C)C2)O[C@@]2(O)[C@H]3CCCN3C(=O)[C@@H](Cc3ccccc3)N2C1=O	·	·	-30%	-31%	·	·
c1ccc(/N=C2\N=C(Nc3ccccn3)c3ccccc32)nc1	>77	-3%	19%	7.9µM*	?	-4%
CC[C@@]12CCCN3CC[C@@]4(c5ccc(OC)c(O)c5N(C(C)=O)[C@H]4CC1)[C@H]32	·	·	5%	4%	·	·
Cc1cc(N2CCOCC2)nc2ccc(NC(=O)CCC(=O)N3CCC4(CC3)OCCO4)cc12	4.7*	0%	7%	0%	2%	-1%
C[C@H]1C(=O)O[C@H]2CCN3CC=C(COC(=O)[C@](C)(O)[C@@]1(C)O)[C@H]23	·	·	-3%	0%	·	·
C[C@@H]1[C@H]2C=C[C@@H]1[C@@H](c1c3ccc(=O)c(O)c-3oc3c(O)c(O)ccc13)[C@@H]2C(=O)O	·	-5%[11.5 µM]	2%[11.4 µM]	7%[11.4 µM]	7%[11.5 µM]	-12%[11.5 µM]
C=C[C@@H]1CN2CC[C@@H]1C[C@H]2[C@H](O)c1ccnc2ccccc12	·	·	7%	-5%	·	·
C[C@]12Cc3cn4c(nc3C=C1CC[C@H]1[C@@H]2CC[C@@]2(C)[C@H]1CC[C@@]2(O)C#N)nc1ccccc14	·	3%	?	?	-4%	?
C=C(C)CN1CC[C@@]23c4c5ccc(O)c4O[C@H]2c2[nH]c4ccccc4c2C[C@]3(O)[C@@H]1C5	·	-1%	4%	-1%	2%	1%
COc1cc2c(cc1O)-c1c(O)c(OC)cc3c1[C@H](C2)N(C)CC3	·	32µM*	-5%	-2%	11%	-27%
Ic1ccccc1CN[C@@H]1C2CCN(CC2)[C@H]1C(c1ccccc1)c1ccccc1	·	3%	?	?	17%	-2%
CN1[C@@H]2CC[C@H]1CC(O[C@@H](c1ccccc1)c1ccc(Cl)cc1)C2 (some centres undefined)	·	-1%	40µM*	?	13%	-2%
O=C(Cn1cc(C(=O)c2ccccc2F)c2ccccc21)NCc1ccco1	>77	-1%	7%	16%	-16%	-1%
CNC(=O)[C@H]1C[C@@H]1[C@H](NP(=O)(c1ccccc1)c1ccccc1)c1ccccc1	·	2%	16µM*	?	9%	-2%
